Screening results from PubChem BioAssay.
Rows were chosen to be rich in hits. Some 8.9% of all compounds tested hit in one or more screens of this group.
DRD3 agonist: D3 dopamine receptor (human) agonism. P35462. D3R DiscoveRx beta-arrestin cells, luminescence, 90 min. max activation, %. 410,000 tested, 0.58% active. AID 652048; in the data active means max activation above about 30%
Target sequence (P35462 whole entry, looked up): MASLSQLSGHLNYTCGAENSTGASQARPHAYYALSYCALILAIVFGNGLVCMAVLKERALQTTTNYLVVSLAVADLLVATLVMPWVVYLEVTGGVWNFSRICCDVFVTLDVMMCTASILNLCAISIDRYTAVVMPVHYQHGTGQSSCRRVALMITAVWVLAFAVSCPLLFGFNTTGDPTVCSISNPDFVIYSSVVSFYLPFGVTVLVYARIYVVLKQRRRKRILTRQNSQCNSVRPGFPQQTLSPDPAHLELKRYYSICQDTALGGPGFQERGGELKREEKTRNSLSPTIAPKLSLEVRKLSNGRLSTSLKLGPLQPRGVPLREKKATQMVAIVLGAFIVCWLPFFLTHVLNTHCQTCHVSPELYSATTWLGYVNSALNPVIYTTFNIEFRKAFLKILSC
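Cells at 1500/well, incubated overnight, then treated with pinned compounds (dopamine as control) for 90 min at 37 degrees C. DiscoveRx reagent added for 30 - 60 minutes at room temperature; luminescence read.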
SW480 rerep: DNA re-replication induction in SW480 cells; 340,000 tested, 1.8% active; AID 624297; SW480 DNA re-replication, Hoechst DNA content imaging, 48 h; Potency, µM (series often up to 46.1 µM), actives largely listed as activators; further: nearly all actives have a fitted effect of over 55% in size
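Treated cells incubate 48 hr (37 C, 5% CO2), are stained 40 min with Hoechst, and nuclear fluorescence is enumerated; a rise in nuclei with high DNA signal marks re-replication.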
KB-V1 MDR tox: KB-V1 MDR subline cytotoxicity. KB-V1 MDR cells viability, CellTiter-Glo, 72 h. Potency, µM (highest dose often 46.1 µM), usual class: cytotoxic. 400,000 tested, 3.4% active. AID 1347076; further: nearly all actives have a fitted effect of over 60% in size
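qHTS viability screen in drug-selected KB-V1 MDR cells: 72 h compound treatment at 37 degrees C, ATP luminescence end point.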
D3 antag: blocks the human D3 dopamine receptor; P35462; D3R cells, DiscoveRx beta-arrestin luminescence, antagonist mode; active compounds read low; max response, negative = inhibition, %; 360,000 tested, 2.5% active; in the data active means max response below about -50%; inconclusive means no clear call, values can overlap the other calls
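Cells expressing the human receptor were seeded at 1500 cells/well, incubated overnight at 37 degrees C in 5% CO2, then exposed to library compounds with dopamine controls for 90 minutes at 37 degrees C before luminescent detection.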
MCF10A rereplic: induces DNA re-replication in MCF 10a normal breast cells. MCF 10A DNA re-replication, Hoechst nuclear intensity, 48 h. Potency, µM (titrated, usually from 46.1 µM), actives largely listed as activators. 350,000 tested, 2.9% active; further: nearly all actives have a fitted effect of over 50% in size
KB-3-1 tox: KB-3-1 parental cell cytotoxicity; KB-3-1 viability, CellTiter-Glo ATP luminescence, 72 h; Potency, µM (titrated, usually from 46.1 µM), usual class: cytotoxic; 400,000 tested, 1.4% active; AID 1347075; further: nearly all actives have a fitted effect of over 60% in size
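Screening of KB-3-1 cells (DMEM, 10% FBS, phenol-red free) ran from lowest to highest compound concentration; after 72 h at 37 °C viability was read luminescently and curves fitted.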
Each line names hits and unclear results; the compound was inactive in the other large screens; ! = not confirmed by another sample. Unless noted, the call rests on the fitted dose curve; in most records, active means well fitted curve in the direction sought with a large enough effect; inconclusive means small, poorly fitted or top-dose-only effect, or another doubt; inactive means no such curve, though single readings can be large; an effect the other way counts as inactive or inconclusive.

CCOc1ccc(OCC)c(NC(=O)c2nnn(CC(=O)Nc3cc(Cl)ccc3OC)c2N)c1	none (no result: SW480 rerep, D3 antag, MCF10A rereplic)
CCn1c2ccccc2c2cc(NC(=O)COC(=O)c3cc(OC)c(OC)cc3OC)ccc21	DRD3 agonist 54
COC(=O)c1ccccc1NC(=O)Cn1nnc(-c2ccc(OC)cc2)n1	KB-V1 MDR tox 14.6µM!
CCOc1ccc(-c2nnc(-c3ccccc3)n2-c2ccccc2)cc1	MCF10A rereplic inconclusive
COc1ccc(Cc2noc(CN3CCN(c4ccc(Cl)cn4)CC3)n2)cc1OC	KB-V1 MDR tox 3.26µM, KB-3-1 tox inconclusive
Cc1ccsc1/C=C/c1ccc2cccc(O)c2n1	SW480 rerep inconclusive, KB-V1 MDR tox 13µM, D3 antag inconclusive, MCF10A rereplic inconclusive, KB-3-1 tox inconclusive
COc1ccc(C2=NN(C(=O)CCC(=O)O)C(c3ccc(OC)c(OC)c3)C2)cc1 (configuration not stated)	D3 antag -50
CCC12CN3CC(C)(CN(C1)C3c1c[nH]c3ccc(OC)cc13)C2=O (configuration not stated)	KB-V1 MDR tox inconclusive (no result: SW480 rerep, D3 antag, MCF10A rereplic)
COc1ccc(CCNC(=O)c2cc3c(=O)n4ccccc4nc3n(CC3CCCO3)c2=N)cc1OC (configuration not stated)	none
COc1ccc(CNC(=O)C2CCN(S(=O)(=O)c3ccc4c(c3)CCCN4C(C)=O)CC2)cc1	none (no result: SW480 rerep, D3 antag, MCF10A rereplic)
CCOc1cc(CN2CCCC(N3CCN(c4ccc(F)cc4)CC3)C2)ccc1OC (configuration not stated)	MCF10A rereplic 4.11µM
CCOc1ccc(/C=N/NC(=O)c2c(C)n(C)c3ccc(OC)cc23)cc1	SW480 rerep inconclusive, KB-V1 MDR tox 13µM, MCF10A rereplic 12µM, KB-3-1 tox 8.2µM
CCN(CC)c1ccc(N=Nc2ccc(S(=O)(=O)N(C)C)cc2)c(S(=O)(=O)NCC[n+]2ccccc2)c1	none (no result: SW480 rerep, KB-V1 MDR tox, D3 antag, MCF10A rereplic, KB-3-1 tox)
Cc1onc(-c2ccccc2Cl)c1C(=O)OCC(=O)Nc1cccc(S(=O)(=O)N(C)C)c1	KB-V1 MDR tox 8.2µM, KB-3-1 tox inconclusive
CC1CN(C(=O)N2CCC(C(=O)NCCCc3ccccc3)CC2)c2cc(Cl)ccc2O1 (configuration not stated)	none (no result: SW480 rerep, D3 antag, MCF10A rereplic)
CN(C)c1ccc(C=O)cc1[N+](=O)[O-]	none (no result: DRD3 agonist, SW480 rerep, D3 antag, MCF10A rereplic)
COc1cc(/C=C(\C#N)c2nc3ccccc3[nH]2)cc(Cl)c1OCc1ccccc1Cl	none (no result: SW480 rerep, D3 antag, MCF10A rereplic)
COc1cccc(C(=O)NCC(c2ccc(N(C)C)cc2)N2CCc3ccccc32)c1OC (configuration not stated)	none (no result: SW480 rerep, D3 antag, MCF10A rereplic)
CCOC(=O)c1cccc(NC(=O)c2oc3c(c2C)-c2nn(CC)cc2CC3)c1	none (no result: SW480 rerep, KB-V1 MDR tox, D3 antag, MCF10A rereplic, KB-3-1 tox)
CC(C)(C)OC(=O)N1CCC(NC(=O)c2nc[nH]c2C(=O)NCC(=O)OCc2ccccc2)CC1	DRD3 agonist 69.0, MCF10A rereplic inconclusive
Cc1ccsc1/C=C/c1ccc2ccccc2n1	KB-V1 MDR tox inconclusive, MCF10A rereplic inconclusive, KB-3-1 tox inconclusive
COc1ccc2c(C)c(CC(=O)N3CCN(C(=O)C4COc5ccccc5O4)CC3)c(=O)oc2c1C (configuration not stated)	SW480 rerep 16µM, MCF10A rereplic inconclusive
Cc1onc(-c2ccccc2)c1C(=O)NNC(=S)NC(=O)c1ccc(Br)cc1	SW480 rerep inconclusive, KB-V1 MDR tox inconclusive, MCF10A rereplic inconclusive
Cc1ccc(CN(C(=O)c2cc3ccccc3oc2=O)C2CCS(=O)(=O)C2)cc1 (configuration not stated)	KB-V1 MDR tox 14.6µM
CCN(C(=O)c1cccn(Cc2ccccc2C)c1=O)c1ccccc1	KB-V1 MDR tox inconclusive (no result: SW480 rerep, D3 antag, MCF10A rereplic)
CCSc1nsc(NC(=O)Nc2cccc(F)c2)n1	SW480 rerep inconclusive, KB-V1 MDR tox inconclusive, MCF10A rereplic 16µM, KB-3-1 tox inconclusive
CC(NC(=O)C1CC1)C(c1cccs1)N1CCN(c2ccccc2)CC1 (configuration not stated)	none
CCN(CC)S(=O)(=O)c1ccc(N2CCOCC2)c(NC(=S)NC(=O)c2ccco2)c1	MCF10A rereplic inconclusive
COc1ccccc1NC(=O)Cn1nnc(-c2ccccc2NS(=O)(=O)c2ccccc2)n1	SW480 rerep inconclusive, KB-V1 MDR tox 5.8µM, KB-3-1 tox inconclusive
CC(C)(C)NC(=O)C(c1ccncc1)N(Cc1ccco1)C(=O)c1ccc(-c2ccccc2)[nH]1 (configuration not stated)	SW480 rerep inconclusive, KB-V1 MDR tox inconclusive, D3 antag inconclusive, MCF10A rereplic 21µM
O=C(CN(Cc1ccccc1)C1=NCCS1)c1ccccc1	KB-V1 MDR tox 18µM
C=CCNC(=S)N/N=C(\C)c1cc(OC)c(OC)c(OC)c1	KB-V1 MDR tox 15µM
CC(C)(C)c1ccc(-n2nc(C#N)c(Cl)cc2=O)cc1	SW480 rerep 4.1µM, KB-V1 MDR tox inconclusive, D3 antag -95, MCF10A rereplic 2.9µM, KB-3-1 tox inconclusive
O=C(NCc1ccc2c(c1)CCN2C(=O)c1ccncc1)c1ccccc1Cl	none (no result: SW480 rerep, D3 antag, MCF10A rereplic)
CCOC(=O)c1c(C)nc2sc(C(=O)Nc3ccc(OC)cc3)c(N)c2c1-c1ccc(OC)cc1	SW480 rerep inconclusive, KB-V1 MDR tox 4.1µM, MCF10A rereplic 3.5µM, KB-3-1 tox 5.8µM
CN(C)CCN(Cc1ccco1)C(=O)c1cc2c(s1)-c1ccccc1OC2	none (no result: SW480 rerep, KB-V1 MDR tox, D3 antag, MCF10A rereplic, KB-3-1 tox)
COc1ccc(CCNC(=O)C(=O)Nc2ccc(C)cc2)cc1OC	none (no result: SW480 rerep, D3 antag, MCF10A rereplic)
CCN1CCC(NCCc2ccc(F)cc2)CC1	MCF10A rereplic 18µM
COc1ccc(O)c(CN2CCCC(N3CCN(c4ccc(F)cc4)CC3)C2)c1 (configuration not stated)	MCF10A rereplic inconclusive
CCn1c2ccccc2c2cc(NC(=O)CC(C)=O)ccc21	MCF10A rereplic inconclusive
COc1cccc(/C=C2/C(=O)NN(c3ccc(F)cc3)C2=O)c1	MCF10A rereplic inconclusive
Cc1ccccc1NC(=O)c1nc(S(C)(=O)=O)ncc1N(Cc1ccco1)Cc1sccc1C	none (no result: SW480 rerep, D3 antag, MCF10A rereplic)
O=[N+]([O-])c1ccc2nc(-c3ccccc3)cc(-c3ccccc3)c2c1	none
C=C1C(=O)O[C@H]2[C@H]1[C@H](OC(=O)/C(C)=C\C)C[C@]1(CO1)[C@@H]1[C@H](OC(C)=O)C=C(C)[C@]21O	SW480 rerep inconclusive, MCF10A rereplic 3.26µM
COc1ccc(S(=O)(=O)NC(C)C(=O)Nc2ccccc2C(F)(F)F)cc1 (configuration not stated)	KB-V1 MDR tox 16µM
COc1ccccc1CN1C[C@@H]2C[C@@H](c3ccc(C)c(C)c3)N3CCC[C@@]23C1=O	SW480 rerep 4.1µM
Cc1ccc([C@H]2C(C(=O)O)=CC[C@@H](c3ccc(Cl)cc3)N2S(=O)(=O)c2ccc(C)cc2)cc1	D3 antag -51
CC(=O)N1N=C(c2cccs2)CC1c1cccc([N+](=O)[O-])c1 (configuration not stated)	SW480 rerep inconclusive, KB-V1 MDR tox inconclusive, D3 antag -60
COC(=O)[C@]12CCCCC=C1N(CCc1ccc(OC)c(OC)c1)C(=O)[C@H](CC(=O)NCCc1ccccc1OC)C2	KB-V1 MDR tox 16µM (no result: SW480 rerep, MCF10A rereplic)
Cc1cccc(-c2nc(SCC(=O)NCc3ccco3)c3c(=O)n(C)c(=O)n(C)c3n2)c1	none (no result: SW480 rerep, D3 antag, MCF10A rereplic)
COc1ccc(C2=Nc3nc(-c4ccccc4)cn3C(c3ccc(OC)cc3)C2)cc1 (configuration not stated)	SW480 rerep 16µM, MCF10A rereplic inconclusive
CN1CCN(/N=C/c2ccc(N(C)c3ccccc3)cc2)CC1	MCF10A rereplic inconclusive
CCc1nc(SCC(=O)Nc2ccccc2Cl)n[nH]1	SW480 rerep 9.2µM
COc1ccc(S(N)(=O)=O)cc1C(=O)NCCCN1CCN(c2cccc(Cl)c2)CC1	D3 antag -50.0
